Screening data (PubChem BioAssay)
Shown is part of a subset that was picked to be rich in hits.
Pf Dd2 inh: blocks in vitro growth of P. falciparum Dd2; AID 1347417; Potency, µM (top dose mostly 28.9 µM), actives largely listed as inhibitors; 120,000 tested, 4.3% active; P. falciparum Dd2 growth, SYBR Green, 72 h; active means well fitted inhibition curve with a large enough effect; further: nearly all actives have a fitted effect of over 65% in size
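Infected erythrocytes (Dd2, 0.3% parasitemia, 2.5% hematocrit final) are added to compound in RPMI-1640/Albumax II medium, grown 72 h at 37C in low oxygen, then lysed with saponin/Triton-X containing SYBR Green and read by fluorescence.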
Large screens that a line does not name were inactive.

COC(=O)c1ccc(Cn2cnc3nc4c(cc3c2=O)CCCC4)cc1	none
Cc1ccc(N2CCN(S(=O)(=O)c3cc(Br)cc4c3N(C(=O)C3CC3)CC4)CC2C)cc1 (stereo not given)	none
Cc1cc(NS(=O)(=O)c2ccc3c(c2)CN(C(=O)CCC(C)C)CC3)no1	none
CN(Cc1cccnc1)C1CCCc2ccccc21 (stereo not given)	Pf Dd2 inh 5µM
O=C(NC1CCN(c2cc(-c3ccc(Cl)cc3)[nH]n2)C1)c1cccnc1 (stereo not given)	none
C/C(=C\c1ccccc1)CN1CCCC12Cc1ccccc1CNC2=O (stereo not given)	none
Cc1ccccc1C(=O)N1CCC2(C1)C(=O)N(CCc1ccccc1)c1ccccc12 (stereo not given)	none
CC1=C[C@@H](CC#N)[C@H](C(C)C)C[C@H]1CC(=O)N1CCN(c2cnccn2)CC1	Pf Dd2 inh 7.1µM
CC(C)CNC(=O)CCC[C@@H]1[C@H]2CCCN3CCC[C@@H](CN1C(=O)c1cccnc1)[C@@H]23	none
CCN1c2cc(C(=O)NCc3ccccc3OC)ccc2C(=O)N2CCCCCC21 (stereo not given)	Pf Dd2 inh 5µM
CN1CC(=O)N(C2CCC2)Cc2c(NCCCO)ncnc21	none
O=C(C[C@@H]1C[C@H]2O[C@H](CNCc3cnccc3C(F)(F)F)[C@@H](O)[C@H]2O1)N1CCOCC1	none
O=C(c1cnc(C2CC2)nc1)N1CCC2(CCNCC2CO)CC1 (stereo not given)	none
Cc1noc(C)c1CC(=O)N1CCC(CCOc2ccccc2F)C1 (stereo not given)	none
COCCNC(=O)C1COC2(CCN(C(=O)C3CC3)CC2)N1C(=O)c1cccc(OC)c1 (stereo not given)	none
CC1=C[C@@H](CNC(=O)C(C)(C)C)[C@H](C(C)C)C[C@H]1CC(=O)N1CCN(c2ccccn2)CC1	none
O=C(COCc1cc(-c2ccco2)on1)Nc1cccc(Cl)c1Cl	none
Cc1ccc(Nc2ccnc(N3CC4CCC(C3)N4CC(F)(F)F)n2)cc1	Pf Dd2 inh 10µM
CCOc1ccc(CC(=O)NC2CCN(c3cc(-c4cccs4)[nH]n3)C2)cc1OCC (stereo not given)	none
COc1ccccc1-c1ccnc(-c2nnc(C)n2CCN2CCOCC2)c1	none
Cc1ccc(Cn2c(C3CCN(C(=O)c4cc(C)cc(C)c4)CC3)n[nH]c2=O)cc1	Pf Dd2 inh 8.91µM
CCOC(=O)C1=C(C)N=C2SC=C(CC(=O)NCC3CCCO3)N2C1c1ccc(C)cc1C (stereo not given)	none
CC(C)NC(=O)N1CCC(N2CC(OCC3CC3)C23CCCCC3)CC1 (stereo not given)	none
Cc1cn2nc(C(=O)N3CCN(c4ccccc4)CC3)cc2c(N2CCCC2)n1	none
COc1ccc(C(=O)NC2CCN(c3cnn(C)c(=O)c3)CC2)c(OC)n1	none
COc1ccc(OC)c(-c2cc(Cl)c3c(c2)CC(CNC(=O)c2c(F)cccc2F)O3)c1 (stereo not given)	none
Cc1ccc(CNC(=O)C2CCCN(c3cnn(Cc4ccccc4)c(=O)c3)C2)o1 (stereo not given)	none
CCOc1cc(C)c(CN2CCCC(O)(CN(C)C)C2)cc1C(C)C (stereo not given)	Pf Dd2 inh 2.8µM
Cc1noc(C)c1CCC(=O)N[C@@H]1CCOC[C@H]1Oc1ccccn1	none
Cc1nc([C@@H]2CN(Cc3ccccc3)C[C@H]2C(N)=O)n[nH]1	none
Cc1ncsc1CN1CCCCCCNC(=O)CC1c1ccccc1 (stereo not given)	none
c1cnc2c(c1)ncn2C1CC1	none
CN(C)C(=O)c1ccc2ccnn2c1	none
COCCCNC(=O)CSc1nc2c(sc3ccccc32)c(=O)n1CCCC(=O)NCCOC	none
O=C(O)C[C@@H]1CCN(C(=O)c2ccccc2)C[C@@H]1CC1=NCCc2cc(F)ccc21	none
Cc1onc(-c2ccccc2)c1C(=O)N[C@@H]1CCC[C@@H](C(=O)N2CCN(C)CC2)CC(=O)N(C)C1	none
CCOc1ccc(C(=O)N2CCN(c3cc(-c4ccc(F)cc4)[nH]n3)CC2)cc1OCC	none
COc1cc(-c2nc(-c3cccc(Cl)c3)c(-c3ccccc3)[nH]2)cc(OC)c1OC	Pf Dd2 inh 10µM
Cc1cccc(N2CCN(C(=O)C3CCCN(S(=O)(=O)c4ccc5c(c4)oc(=O)n5C)C3)CC2)c1C (stereo not given)	Pf Dd2 inh 11.2µM
CCOC(=O)C1CCN(C(=O)CN2c3ccc(CC)cc3-c3ccccc3S2(=O)=O)CC1	none
CCOC(=O)c1ccc(NC(=O)C2CCCN(c3ccc(Sc4ccc(C)cc4)nn3)C2)cc1 (stereo not given)	Pf Dd2 inh 5.62µM
O=C(c1ccc2cc[nH]c2c1)N1CCN(C(=O)c2nnn3c2COC(c2ccc(Cl)cc2)C3)CC1 (stereo not given)	none
O=C1CCN(S(=O)(=O)c2ccccc2)CCCN(C2CCOCC2)CCN1	none
Cc1[nH]cnc1CN1CCNc2cc(Nc3ccccc3)ncc2C1	none
Cc1nc(C2CC(NC(=O)Cn3cc(Cl)c(C)n3)C2)cc(=O)[nH]1 (stereo not given)	none
CCN(CC)S(=O)(=O)c1cccc(C(=O)Nc2ccccc2C(=O)Nc2ccc(Cl)cc2)c1	Pf Dd2 inh 10µM
